{"source": "PubChem BioAssay AID2551", "about": "(National Center for Advancing Translational Sciences (NCATS), 2010)", "note": "Screen size: about 310,000 compounds; about 17,000 (5.5%) were called active. Not shown: some 11% with an inconclusive outcome. This is one part of a sample in which actives are shown more often than they occur. A number with no mark means an inactive call. Calls follow the shape of the dose curve; as a rule, active = well fitted inhibition curve with a large enough effect; inconclusive = small, poorly fitted or top-dose-only effect, or effect the other way; inactive = no such curve, though single readings can be large or run the other way. % is scaled to controls: 0 for no effect and ±100 for the full control effect; potency is read from the fitted curve at half-maximal effect.", "data": [{"molecular_target": "Nuclear receptor ROR-gamma (Mus musculus) (UniProt P51450)", "sequence (P51450 whole entry, looked up, the tested form may be a part)": "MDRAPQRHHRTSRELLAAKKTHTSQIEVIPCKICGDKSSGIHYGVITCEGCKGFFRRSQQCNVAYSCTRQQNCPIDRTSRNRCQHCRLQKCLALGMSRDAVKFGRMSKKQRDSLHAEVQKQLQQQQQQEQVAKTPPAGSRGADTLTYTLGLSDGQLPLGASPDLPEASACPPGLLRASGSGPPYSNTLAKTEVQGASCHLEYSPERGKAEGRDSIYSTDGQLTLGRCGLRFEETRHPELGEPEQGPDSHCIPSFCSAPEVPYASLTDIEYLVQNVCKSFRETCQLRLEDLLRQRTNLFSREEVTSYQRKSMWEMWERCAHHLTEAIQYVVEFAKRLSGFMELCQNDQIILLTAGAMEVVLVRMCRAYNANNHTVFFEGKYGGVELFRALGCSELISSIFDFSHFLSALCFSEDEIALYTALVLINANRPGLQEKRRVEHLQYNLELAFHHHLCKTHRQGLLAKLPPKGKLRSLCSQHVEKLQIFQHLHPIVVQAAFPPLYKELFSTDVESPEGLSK", "assay": "qHTS for inhibitors of ROR gamma transcriptional activity; also: nearly all actives have a fitted effect of over 60% in size", "settings": "Drosophila S2 Gal4-RORgamma UAS-luciferase reporter, 20 h; series mostly up to 53.6 µM; activity change, negative = inhibition: at the top concentration", "description": "NIH Molecular Libraries Probe Production Network [MLPCN] NIH Chemical Genomics Center [NCGC] MLPCN Grant: R03 DA026211-01 Assay Provider: Dan Littman, New York University Assay Overview: The retinoic acid-related orphan receptor (ROR) gamma is a transcription factor that has a central role in the differentiation of Th17 cells, a subset of T helper cells that secrete the inflammatory cytokines IL-17, IL-17F, and IL-22. Th17 cells have been implicated in graft versus host disease, autoimmune disease and asthma. ROR gamma is induced in naive T helper cells in the presence of TGF-beta combined with IL-6, IL-21, or IL-23, and thereafter directs the expression of the Th17 lineage cytokines. To study the mechanism of action of ROR gamma, an insect cell-based assay was screened. This Drosophila Schneider cell line was stably transfected with two vectors: a gene expressing a fusion of the Gal4 DNA binding domain and ROR gamma transactivation domain under the control of the metallothionine promoter and a Photinus luciferase reporter regulated by the Gal4 binding site enhancer, UAS. […] Small molecule inhibitors of ROR gamma activity are detected by a decrease in luciferase reporter activity.\nAssay Protocol Summary: For screening, 600 cells in 4 uL/well were dispensed into white solid 1536-well plates (Grenier) using a solenoid-based dispenser. Following transfer of 23 nL compound or DMSO vehicle by a pin tool, the plates were incubated 1 hr at ambient temperature, and 1 uL/well copper sulfate (700 uM final concentration) was added. The plates were centrifuged 15 s at 1000 RPM and incubated 20 hr at ambient temperature. After addition of 1.5 uL Photinus luciferase detection reagent, the plates were incubated 10 min at ambient temperature and then read by an ViewLux (Perkin Elmer) to detect luminescence. Keywords: NIH Roadmap, MLPCN, MLI, MLSMR, qHTS, NCGC, qHTS, nuclear hormone receptor, retinoic acid-related orphan receptor, ROR gamma", "values": [{"smiles": "O=C(NC1CCCC1)C(c1ccco1)N(C(=O)c1ccco1)c1ccc(F)cc1", "note": "(stereo not drawn)", "activity change, negative = inhibition": "-1.35%"}, {"smiles": "Fc1ccc(/C=N/Nc2nc(-c3cccnc3)nc3ccccc23)cc1", "activity change, negative = inhibition": "-43.6%"}, {"smiles": "COc1cccc(/C=C2\\Sc3ccc(C(=O)NCC4CCCO4)cc3N(C)C2=O)c1", "note": "(stereo not drawn)", "activity change, negative = inhibition": "7.44%"}, {"smiles": "CC(=O)N1CCN(c2ccccc2NC(=S)NC(=O)c2cc3ccccc3o2)CC1", "Potency": "11.2 µM (active)"}, {"smiles": "CCOC(=O)C1=C(C)Nc2nc3ccccc3n2C1c1cccs1", "note": "(stereo not drawn)", "Potency": "5.62 µM (active)"}, {"smiles": "Cc1cc(N/N=C/c2ccccc2F)c2ccccc2n1", "activity change, negative = inhibition": "-16.8%"}, {"smiles": "COC(=O)c1ccc(COC(=O)c2cnc(Cl)c(Cl)c2)cc1", "activity change, negative = inhibition": "2.5%"}, {"smiles": "O=C(Nc1ccc(-c2cscn2)cc1)C1CCCN(Cc2ccc(CO)o2)C1", "note": "(stereo not drawn)", "activity change, negative = inhibition": "5.13%"}, {"smiles": "CCc1ccccc1N(CC(=O)NCC1CCCO1)C(=O)CCC(=O)Nc1nccs1", "note": "(stereo not drawn)", "activity change, negative = inhibition": "-8.86%"}, {"smiles": "COc1ccc(OC)c(C2C3=C(N=c4s/c(=C\\c5cccc(O)c5)c(=O)n42)c2ccccc2CC3)c1", "note": "(stereo not drawn)", "Potency": "12.6 µM (active)"}, {"smiles": "COc1cc(SC)ccc1C(=O)Nc1cc(C)ccn1", "Potency": "6.31 µM (active)"}, {"smiles": "COc1ccc2c3c(c(=O)oc2c1)C1O[C@](CCCCN2C(=O)c4ccccc4C2=O)(Cc2c1ccc1ccccc21)O3", "activity change, negative = inhibition": "-28.3% [at 10 µM]"}, {"smiles": "CCOc1cc(NC(=S)NCc2ccco2)c(OCC)cc1NC(=O)c1ccco1", "Potency": "1.12 µM (active)"}, {"smiles": "O=C(NC(=S)Nc1cccc2c(O)cccc12)c1cccc(Br)c1", "Potency": "11.2 µM (active)"}, {"smiles": "CCn1cc(S(=O)(=O)c2cccc(C)c2)c(=O)c2cc(F)c(N3CCN(C)CC3)cc21", "activity change, negative = inhibition": "-6.95%"}, {"smiles": "CCc1ccccc1NC(=O)CSc1nnc(-c2ccncc2)o1", "activity change, negative = inhibition": "-2.45%"}, {"smiles": "Oc1ccc(CN2CCN(c3ncccn3)CC2)cc1", "activity change, negative = inhibition": "-16.9%"}, {"smiles": "CCNc1ncc2ncc(=O)n(CCc3ccccc3)c2n1", "activity change, negative = inhibition": "-13%"}, {"smiles": "Cc1ccccc1N/C(SCc1ccc(Cl)cc1)=C(/C#N)C(N)=O", "activity change, negative = inhibition": "33.9%"}, {"smiles": "C=CCn1c(SCC(=O)CC(=O)OCC)nc2cc(C(=O)N3CCC(C(N)=O)CC3)ccc2c1=O", "activity change, negative = inhibition": "15%"}, {"smiles": "O=C(/C=C/c1ccccc1)Nc1nnc(SCC(=O)c2ccc3ccccc3c2)s1", "activity change, negative = inhibition": "-1.4%"}, {"smiles": "COc1cc2[nH]c(=O)n(Cc3ccc(C(=O)NC4CCN(Cc5ccccc5)CC4)cc3)c(=O)c2cc1OC", "activity change, negative = inhibition": "6.06%"}, {"smiles": "COc1ccc(-c2nnc(SCC(=O)c3cccs3)o2)c(OC)c1", "activity change, negative = inhibition": "31.9%"}, {"smiles": "Cc1cccc(NC(=S)NCCN(C2CCCCC2)C2CCCC2)c1", "Potency": "8.91 µM (active)"}, {"smiles": "Cc1cccc(C(=O)NNC(=O)CSc2nnc(C(C)C)n2C)c1", "activity change, negative = inhibition": "-19.4%"}, {"smiles": "Cc1cccc(NC(=O)CSCC(=O)Nc2nnc(C3CC3)s2)c1", "activity change, negative = inhibition": "-38.7%"}, {"smiles": "COc1ccc(/C=C/C(=O)Nc2cccnc2)cc1OC", "activity change, negative = inhibition": "37%"}, {"smiles": "CSc1nc(-c2ccccc2)nc(C(Cl)Cl)n1", "Potency": "7.08 µM (active)"}, {"smiles": "O=C(CN1C(=O)C2C3C=CC(C3)C2C1=O)Nc1nc(-c2ccccn2)cs1", "note": "(stereo not drawn)", "activity change, negative = inhibition": "-0.0112%"}, {"smiles": "COc1ccc(C(=O)NCc2nnc(SCC(=O)NC3=NCCS3)n2C)cc1", "activity change, negative = inhibition": "0.365%"}, {"smiles": "CC(C)c1ccc2c([Si](C)(C)C)c3c(nc2c1)-c1cccc(=O)n1C3", "activity change, negative = inhibition": "1.99%"}, {"smiles": "CC(=O)N1c2ccc(S(=O)(=O)N3CCC(C(=O)NC4CCCC(C)C4C)CC3)cc2CC1C", "note": "(stereo not drawn)", "activity change, negative = inhibition": "-1.35%"}, {"smiles": "O=C1CSC(=S)N1/N=C/c1ccc(O)c([N+](=O)[O-])c1", "Potency": "8.91 µM (active)"}, {"smiles": "CCn1c(SCC(=O)NC2CC2)nnc1-c1ccccn1", "activity change, negative = inhibition": "-1.01%"}, {"smiles": "COc1ccc(S(=O)(=O)N(CC(=O)N/N=C/c2ccc(C(=O)O)cc2)Cc2ccccc2)cc1OC", "activity change, negative = inhibition": "-0.595%"}, {"smiles": "COc1cc(OC)c(OC)cc1CN1CCN(C(=O)c2cccc3ccccc23)CC1", "activity change, negative = inhibition": "-28.8%"}, {"smiles": "CC(C)CNC(=O)C(=O)NCc1ccccc1", "activity change, negative = inhibition": "-0.503%"}, {"smiles": "Cc1cc(=O)n2nc(N3CCC(C(=O)Nc4c(F)c(F)c(F)c(F)c4F)CC3)sc2n1", "activity change, negative = inhibition": "8.27%"}, {"smiles": "COCCCNC(=O)Cn1cc(/C=C(\\C#N)C(=O)N2CCN(c3ccccc3)CC2)c2ccccc21", "activity change, negative = inhibition": "-6.89%"}, {"smiles": "O=S(=O)(c1ccc(Cl)s1)N1CCC2(CC1)OCCO2", "activity change, negative = inhibition": "3.72%"}, {"smiles": "COc1ccc(NC(=O)C2CCC(CNC(=O)[C@@H]3Cc4ccccc4CN3)CC2)cc1", "note": "(stereo partly drawn)", "activity change, negative = inhibition": "-28.2%"}, {"smiles": "Fc1ccc(-c2ccc(NCCN3CCOCC3)nn2)cc1", "activity change, negative = inhibition": "20%"}, {"smiles": "COc1ccc(C2=NN(c3ccccc3)C(c3cccs3)C2)cc1", "note": "(stereo not drawn)", "activity change, negative = inhibition": "23.1%"}, {"smiles": "O=C(NCCCn1ccnc1)C1CCCN(S(=O)(=O)c2cc(Cl)ccc2Cl)C1", "note": "(stereo not drawn)", "activity change, negative = inhibition": "-23.4%"}, {"smiles": "COc1ccc(C/C(N)=N/OC(=O)c2ccco2)cc1OC", "activity change, negative = inhibition": "8.38%"}, {"smiles": "Cc1cc(=O)[nH]c(=S)[nH]1", "Potency": "inactive"}, {"smiles": "COc1ccc(CCNC(=O)CCC(=O)NC2CCCCC2)cc1OC", "activity change, negative = inhibition": "16.7%"}, {"smiles": "c1ccc(CCN2CN=C(Nc3nc4ccccc4o3)NC2)cc1", "activity change, negative = inhibition": "0%"}, {"smiles": "CCn1ccnc1CN1CCCC(C(=O)c2ccc3c4c(cccc24)CC3)C1", "note": "(stereo not drawn)", "Potency": "1.26 µM (active)"}, {"smiles": "COc1ccc(NC(=O)N2CCCC(C(=O)Nc3ccccc3OC)C2)cc1", "note": "(stereo not drawn)", "activity change, negative = inhibition": "-2.34%"}, {"smiles": "CSc1ccc(NC(=O)/C=C/C(=O)O)cc1", "Potency": "0.0794 µM (active)"}, {"smiles": "N/C(=N\\OC(=O)Nc1ccc(Cl)c(Cl)c1)c1ncc(C(F)(F)F)cc1Cl", "activity change, negative = inhibition": "7.87%"}, {"smiles": "Nc1ncc(CN2CCCC(C(=O)Nc3ccc(-c4ccco4)cc3)C2)cn1", "note": "(stereo not drawn)", "activity change, negative = inhibition": "-10.1%"}]}]}
